Assay results published in PubChem BioAssay AID2315 (National Center for Advancing Translational Sciences (NCATS), 2010).
Among all 290,000 compounds or so, about 27,000 (9.3%) were called active. The sample as a whole holds a higher share of actives than the screen did. A number with no mark means an inactive call. No stated cut-off is given here; in the data, active means inhibition mostly above about 28% (no sharp cut-off); inactive means mostly below about 43%.

experiment: A qHTS for Small Molecule Inhibitors of Shiga Toxin; conditions: Vero cells, Shiga toxin protein synthesis inhibition reporter; at 38.7 µM, hits give high values; further: 0% is about no effect

Row | SMILES | inhibition
1 | O=C(CN1CCC(NC(=O)C2CC2)CC1)Nc1ccccc1[N+](=O)[O-] | -3.78%
2 | COc1cccc(C(=O)Nc2nc3ccc(S(C)(=O)=O)cc3s2)c1 | 92.7% (active)
3 | Cc1ccc(C(=O)N/C(=C\c2cn(S(=O)(=O)N(C)C)c3ccccc23)C(=O)N2CCCC2)cc1 | -2.9%
4 | C/C(N)=C(/C#N)C(=O)COC(=O)c1cc(-c2cccc(Br)c2)nc2ccccc12 | 5.3%
5 | COc1cc(/C=N/Nc2nc3ccccc3s2)ccc1O | 62.5% (active)
6 | CCOc1ccccc1NS(=O)(=O)c1c[nH]c(C(=O)OC)c1 | -3.38%
7 | CC(=O)Nc1ccc(-c2csc(NC=C3C(=O)OC(C)(C)OC3=O)n2)cc1 | 54%
8 | Cc1ccc(N2CCN(/N=C/c3cccs3)CC2)cc1 | 13.1%
9 | CC1CCC(NS(=O)(=O)c2ccc3c(c2)CC(=O)N3)CC1 (stereo not given) | -4.99%
10 | O=C(Nc1ccc2nc3n(c(=O)c2c1)CCCCC3)c1ccccc1Cl | 40.7%
11 | CC1CCN(C(=O)c2ccc(CSc3ccc(Cl)cc3)cc2)CC1 | 0.865%
12 | COc1ccc2nc(/N=C(\N)NC(=O)Nc3ccccc3)nc(C)c2c1 | 69.1%
13 | CCCCCOc1ccc(CSC2=NCCN2)cc1[N+](=O)[O-] | 63.7% (active)
14 | CCCC(=O)N=c1sc2cccc(F)c2n1C | -7.62%
15 | Cc1cccc(-n2c(C)nc3cc(C(=O)N4CCC5(CC4)OCCO5)ccc32)c1 | 13.6%
16 | COc1ccc(COCC(O)CN2CCC(C(N)=O)CC2)cc1 (stereo not given) | 18.1%
17 | COc1ccccc1-c1nnc(NC(=O)c2cccc(N3C(=O)CCC3=O)c2)o1 | -10.7%
18 | CN(C)Cc1c(C(=O)N/N=C/c2ccccc2OCc2ccc(F)cc2)nnn1-c1nonc1N | -7.12%
19 | O=C(c1cc2ccccc2o1)N1CCN(Cc2ccccc2)CC1 | 22.5%
20 | O=C(Nc1ccccc1N1CCOCC1)c1csc2c1CCCC2 | 11.3%
21 | COCC1CCN(C(=O)C2CCC(=O)N(Cc3cccc(C(F)(F)F)c3)C2)CC1 (stereo not given) | 38.4% (active)
22 | O=[N+]([O-])c1cccc(S(=O)(=O)NCc2ccccn2)c1 | -7.29%
23 | N=c1oc2ccccc2cc1C(=O)NCc1ccccc1 | 52.2% (active)
24 | Cc1onc(NC(=O)c2ccc([N+](=O)[O-])o2)c1Br | 71.2% (active)
25 | COC(=O)c1ccc(NC(=O)c2cc3c(CO)cnc(C)c3oc2=Nc2cccc(C(N)=O)c2)cc1 | -1.8%
